For some of these results: Measured potencies and affinities stand elsewhere.
What was measured:
Set-up in all cases: scale not given: direction of the effect not stated beside the values
[1] = molecular target: Protein translocase subunit SecA (Escherichia coli (strain K12)) (UniProt P10408); experiment: Assay to Identify E. coli SecA ATPase Inhibitors; format: functional; conditions: 30 µM
[2] = molecular target: T1, Ubiquitin-activating enzyme e1, putative (Leishmania donovani (strain BPK282A1)) (UniProt E9BSI1); experiment: Leishmania donovani Ubiquitin Activating Enzyme (LdE1); format: functional; conditions: 30 µM
T1 sequence (whole entry): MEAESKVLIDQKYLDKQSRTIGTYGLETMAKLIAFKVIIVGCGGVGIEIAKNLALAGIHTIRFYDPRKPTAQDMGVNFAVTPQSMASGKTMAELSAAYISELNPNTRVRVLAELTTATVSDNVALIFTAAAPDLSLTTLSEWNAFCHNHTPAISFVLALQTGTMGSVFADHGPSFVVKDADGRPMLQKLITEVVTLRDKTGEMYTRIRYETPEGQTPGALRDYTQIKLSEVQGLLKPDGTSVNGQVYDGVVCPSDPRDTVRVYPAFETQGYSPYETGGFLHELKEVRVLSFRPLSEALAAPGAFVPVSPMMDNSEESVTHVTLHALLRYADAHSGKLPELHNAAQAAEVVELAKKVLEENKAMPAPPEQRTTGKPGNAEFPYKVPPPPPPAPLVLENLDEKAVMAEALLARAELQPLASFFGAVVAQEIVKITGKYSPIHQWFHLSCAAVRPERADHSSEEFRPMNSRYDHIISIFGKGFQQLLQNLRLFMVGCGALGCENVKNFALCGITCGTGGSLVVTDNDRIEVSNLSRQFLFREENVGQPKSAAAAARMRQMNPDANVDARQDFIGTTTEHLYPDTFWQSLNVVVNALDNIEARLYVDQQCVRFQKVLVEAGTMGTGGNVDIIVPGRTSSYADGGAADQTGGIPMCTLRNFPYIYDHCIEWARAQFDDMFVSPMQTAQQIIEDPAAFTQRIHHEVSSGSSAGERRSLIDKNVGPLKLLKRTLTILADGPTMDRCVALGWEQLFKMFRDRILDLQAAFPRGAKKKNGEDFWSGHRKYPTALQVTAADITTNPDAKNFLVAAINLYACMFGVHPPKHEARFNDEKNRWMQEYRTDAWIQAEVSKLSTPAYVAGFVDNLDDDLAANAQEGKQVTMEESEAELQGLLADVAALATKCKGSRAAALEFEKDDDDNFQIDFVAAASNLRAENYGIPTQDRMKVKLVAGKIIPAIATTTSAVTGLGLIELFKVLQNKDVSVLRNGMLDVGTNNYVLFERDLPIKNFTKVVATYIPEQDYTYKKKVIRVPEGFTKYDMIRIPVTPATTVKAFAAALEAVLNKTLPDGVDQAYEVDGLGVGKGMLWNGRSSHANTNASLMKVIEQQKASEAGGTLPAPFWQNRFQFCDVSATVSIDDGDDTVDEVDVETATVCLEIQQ

[3] = molecular target: Sialic acid-binding Ig-like lectin 9 (Homo sapiens) (UniProt Q9Y336); experiment: Hs-Siglec9 ALPHAscreen SOP 20170721; conditions: 10 µM
Chain of Sialic acid-binding Ig-like lectin 9 (Homo sapiens) (Q9Y336 whole entry): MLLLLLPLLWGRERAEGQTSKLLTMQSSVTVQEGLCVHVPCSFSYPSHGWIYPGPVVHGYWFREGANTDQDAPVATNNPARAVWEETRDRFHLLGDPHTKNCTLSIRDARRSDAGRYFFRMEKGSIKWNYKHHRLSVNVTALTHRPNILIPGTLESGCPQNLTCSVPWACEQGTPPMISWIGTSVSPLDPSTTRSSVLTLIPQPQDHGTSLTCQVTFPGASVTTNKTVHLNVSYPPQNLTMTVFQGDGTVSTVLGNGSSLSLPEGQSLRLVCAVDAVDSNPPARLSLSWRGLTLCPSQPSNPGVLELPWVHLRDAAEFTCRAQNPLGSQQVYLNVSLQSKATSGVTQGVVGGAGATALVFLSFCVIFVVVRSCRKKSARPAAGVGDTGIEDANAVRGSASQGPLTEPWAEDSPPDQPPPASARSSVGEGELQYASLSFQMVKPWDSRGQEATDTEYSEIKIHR

[4] = test system: Trypanosoma cruzi; experiment: Trypanosoma cruzi phosphomannomutase and mannose-1-phosphate guanylyltransferase assay; format: functional; conditions: 10 µM
[5] = molecular target: T2, Arginase-2, mitochondrial (Homo sapiens) (UniProt P78540); experiment: in vitro enzyme assay to detect the production of urea directly proportional to the activity of Arginase II; format: functional; conditions: 33.3 µM; note: in the data most compounds retested in dose-response had high values
T2 sequence (whole entry): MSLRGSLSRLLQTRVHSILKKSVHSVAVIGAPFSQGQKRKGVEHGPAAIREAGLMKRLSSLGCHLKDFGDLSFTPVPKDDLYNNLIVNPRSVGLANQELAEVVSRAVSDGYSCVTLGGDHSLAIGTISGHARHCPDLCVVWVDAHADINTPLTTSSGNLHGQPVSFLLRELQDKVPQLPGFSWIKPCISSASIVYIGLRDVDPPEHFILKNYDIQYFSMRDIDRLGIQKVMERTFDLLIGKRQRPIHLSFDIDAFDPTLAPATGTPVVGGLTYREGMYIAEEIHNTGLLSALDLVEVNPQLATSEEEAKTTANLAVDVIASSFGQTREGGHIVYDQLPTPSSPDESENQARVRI

[6] = molecular target: T3, Proteasome subunit beta (Trypanosoma cruzi) (UniProt O96673); experiment: Trypanosoma cruzi proteasome chymotrypsin-like activity (TcProtChymo) assay.; note: in the data most compounds retested in dose-response had high values; format: functional; conditions: 9.37 µM
T3 sequence (whole entry): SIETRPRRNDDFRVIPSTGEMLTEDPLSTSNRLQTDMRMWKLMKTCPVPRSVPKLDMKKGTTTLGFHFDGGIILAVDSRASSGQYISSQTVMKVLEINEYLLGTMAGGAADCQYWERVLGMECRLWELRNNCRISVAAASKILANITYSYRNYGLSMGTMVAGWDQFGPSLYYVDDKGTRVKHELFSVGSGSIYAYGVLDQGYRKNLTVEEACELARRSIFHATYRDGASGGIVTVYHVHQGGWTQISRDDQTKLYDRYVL

[7] = species: Homo sapiens; experiment: To identify inhibition of the IFN signalling (Jak-Stat) pathway via expression of an eGFP reporter gene under the control of an IFN-stimulated response element (ISRE) containing MxA promoter.; format: functional; conditions: 30 µM
[8] = molecular target: T4, Tyrosyl-tRNA synthetase, putative (Trypanosoma cruzi (strain CL Brener)) (UniProt Q4DSP6); experiment: Trypanosoma cruzi tyrosyl tRNA synthetase (TcYRS) _High Tyrosine SOP; format: functional; conditions: 30 µM; note: in the data most compounds retested in dose-response had high values
T4 sequence (whole entry): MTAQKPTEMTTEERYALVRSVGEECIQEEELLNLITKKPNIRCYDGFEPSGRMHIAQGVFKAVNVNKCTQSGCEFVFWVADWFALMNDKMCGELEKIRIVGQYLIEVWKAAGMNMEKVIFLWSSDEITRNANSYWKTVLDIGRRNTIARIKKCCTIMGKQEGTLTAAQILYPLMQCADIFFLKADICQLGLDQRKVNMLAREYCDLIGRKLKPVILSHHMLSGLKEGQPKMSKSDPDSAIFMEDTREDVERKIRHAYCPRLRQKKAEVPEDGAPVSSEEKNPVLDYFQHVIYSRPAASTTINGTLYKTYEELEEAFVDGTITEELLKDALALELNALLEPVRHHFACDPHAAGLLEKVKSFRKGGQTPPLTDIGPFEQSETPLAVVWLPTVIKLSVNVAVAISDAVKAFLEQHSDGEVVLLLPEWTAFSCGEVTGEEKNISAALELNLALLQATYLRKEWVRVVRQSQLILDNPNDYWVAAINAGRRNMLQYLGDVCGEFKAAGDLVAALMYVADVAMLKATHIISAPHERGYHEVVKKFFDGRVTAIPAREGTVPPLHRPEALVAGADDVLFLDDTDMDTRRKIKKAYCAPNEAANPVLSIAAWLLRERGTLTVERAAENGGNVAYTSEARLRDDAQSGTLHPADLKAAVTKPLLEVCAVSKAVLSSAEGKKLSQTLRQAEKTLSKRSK

[9] = molecular target: T4, Tyrosyl-tRNA synthetase, putative (Trypanosoma cruzi (strain CL Brener)); experiment: Trypanosoma cruzi tyrosyl tRNA synthetase (TcYRS) SOP; format: functional; conditions: 30 µM
[10] = molecular target: Chromo domain-containing protein 1 (Saccharomyces cerevisiae (strain ATCC 204508 / S288c) (Baker's yeast)) (UniProt P32657); experiment: ScCHD-1 Enzyme Inhibition Assay; format: functional; conditions: 30 µM; note: in the data most compounds retested in dose-response had high values
Chain of Chromo domain-containing protein 1 (Saccharomyces cerevisiae (strain ATCC 204508 / S288c) (Baker's yeast)) (P32657 whole entry, the tested form may be a part): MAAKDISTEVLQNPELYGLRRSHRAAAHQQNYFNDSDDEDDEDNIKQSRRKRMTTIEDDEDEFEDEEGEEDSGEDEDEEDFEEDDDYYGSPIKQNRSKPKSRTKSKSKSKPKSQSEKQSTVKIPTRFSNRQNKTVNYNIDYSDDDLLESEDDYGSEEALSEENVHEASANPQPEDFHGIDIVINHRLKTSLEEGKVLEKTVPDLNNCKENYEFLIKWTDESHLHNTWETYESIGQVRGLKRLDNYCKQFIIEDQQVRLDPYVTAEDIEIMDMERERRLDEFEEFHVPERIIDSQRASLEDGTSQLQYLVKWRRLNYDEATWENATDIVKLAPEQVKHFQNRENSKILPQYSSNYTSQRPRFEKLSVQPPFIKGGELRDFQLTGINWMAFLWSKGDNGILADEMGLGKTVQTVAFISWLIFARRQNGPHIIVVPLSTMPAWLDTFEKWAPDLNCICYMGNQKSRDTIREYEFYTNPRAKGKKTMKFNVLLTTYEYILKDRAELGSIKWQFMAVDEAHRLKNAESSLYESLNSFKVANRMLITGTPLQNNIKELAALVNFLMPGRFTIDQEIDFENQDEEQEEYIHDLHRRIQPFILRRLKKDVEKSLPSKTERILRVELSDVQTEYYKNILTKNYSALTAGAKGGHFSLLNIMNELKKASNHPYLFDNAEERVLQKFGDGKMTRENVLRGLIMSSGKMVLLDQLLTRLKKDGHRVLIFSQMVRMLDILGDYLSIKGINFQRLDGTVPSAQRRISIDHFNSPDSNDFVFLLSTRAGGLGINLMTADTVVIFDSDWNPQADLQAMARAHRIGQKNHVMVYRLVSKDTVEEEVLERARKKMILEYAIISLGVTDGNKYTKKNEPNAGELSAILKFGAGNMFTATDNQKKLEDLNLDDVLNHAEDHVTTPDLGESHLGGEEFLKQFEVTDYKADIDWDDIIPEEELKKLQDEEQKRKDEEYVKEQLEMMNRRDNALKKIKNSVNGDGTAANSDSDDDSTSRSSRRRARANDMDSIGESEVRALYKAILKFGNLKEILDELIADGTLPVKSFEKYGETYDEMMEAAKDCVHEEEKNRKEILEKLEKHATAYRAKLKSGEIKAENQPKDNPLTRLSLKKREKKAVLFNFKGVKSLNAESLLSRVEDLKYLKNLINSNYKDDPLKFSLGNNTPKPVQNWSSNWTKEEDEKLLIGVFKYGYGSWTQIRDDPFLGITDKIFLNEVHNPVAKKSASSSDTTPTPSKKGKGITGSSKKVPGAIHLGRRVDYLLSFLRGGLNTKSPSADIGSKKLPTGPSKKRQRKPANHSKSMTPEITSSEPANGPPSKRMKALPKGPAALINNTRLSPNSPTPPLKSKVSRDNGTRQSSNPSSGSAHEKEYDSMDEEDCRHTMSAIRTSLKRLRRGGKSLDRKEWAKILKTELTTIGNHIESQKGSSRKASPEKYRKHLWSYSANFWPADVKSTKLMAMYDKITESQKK

Chain of Protein translocase subunit SecA (Escherichia coli (strain K12)) (P10408 whole entry): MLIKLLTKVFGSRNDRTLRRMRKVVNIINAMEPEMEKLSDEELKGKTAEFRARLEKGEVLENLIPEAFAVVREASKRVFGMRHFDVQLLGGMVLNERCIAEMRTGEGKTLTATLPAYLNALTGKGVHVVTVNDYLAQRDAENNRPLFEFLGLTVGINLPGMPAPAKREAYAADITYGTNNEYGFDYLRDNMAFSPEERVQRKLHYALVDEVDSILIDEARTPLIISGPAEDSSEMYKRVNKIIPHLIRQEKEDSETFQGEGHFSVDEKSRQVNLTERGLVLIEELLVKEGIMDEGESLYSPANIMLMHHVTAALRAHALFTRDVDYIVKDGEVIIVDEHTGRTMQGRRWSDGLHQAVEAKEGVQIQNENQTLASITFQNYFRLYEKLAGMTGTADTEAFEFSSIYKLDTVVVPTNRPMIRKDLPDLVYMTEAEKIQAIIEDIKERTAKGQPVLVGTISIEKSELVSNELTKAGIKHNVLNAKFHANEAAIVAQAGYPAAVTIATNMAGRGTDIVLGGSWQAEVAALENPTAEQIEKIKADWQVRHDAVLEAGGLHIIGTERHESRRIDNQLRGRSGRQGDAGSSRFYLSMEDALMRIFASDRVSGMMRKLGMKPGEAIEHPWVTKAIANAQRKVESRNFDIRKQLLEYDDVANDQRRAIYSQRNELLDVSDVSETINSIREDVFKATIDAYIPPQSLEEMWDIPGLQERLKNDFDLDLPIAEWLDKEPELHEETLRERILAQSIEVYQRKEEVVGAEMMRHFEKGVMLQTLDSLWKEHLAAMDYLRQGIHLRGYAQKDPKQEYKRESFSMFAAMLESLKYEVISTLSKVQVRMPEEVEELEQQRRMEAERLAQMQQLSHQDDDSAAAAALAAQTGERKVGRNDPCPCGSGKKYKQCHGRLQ

Compound | Percent Effect [1] [%] | Percent Effect [2] [%] | Percent Effect [3] [%] | Percent Effect [4] [%] | Percent Effect [5] [%] | Percent Effect [6] [%] | Percent Effect [7] [%] | Percent Effect [8] [%] | Percent Effect [9] [%] | Percent Effect [10] [%]
O=C(CCN1CCCN(c2nccs2)CC1)Nc1ccccc1 | -2.89 | 10.7 | -7.96 | -4.82 | -5.76 | 13.2 | 17.4 | -0.526 | -5.13 | -12
Cc1nn(C)cc1CCC(=O)N1CCCC(n2cncn2)C1 (stereo not given) | -2.9 | 2.67 | 3.45 | 1.21 | 7.98 | 2.97 | -4 | 3.68 | 10.3 | -4.09
Cc1cccn2cc(CC(=O)N3CCCC(n4cncn4)C3)nc12 (stereo not given) | -0.27 | 17.9 | -8.4 | 6.1 | 5.74 | 15.6 | 17.2 | 3.35 | 22.9 | -6
O=C(c1ccncc1)N1CCCC2(COCCN(c3ccccc3)C2)C1 (stereo not given) | -5.29 | -1.3 | -2.94 | -6.72 | -5.26 | 20 | 0.424 | 6.84 | 7.69 | -1.75
Cc1nc(CN2CCN(Cc3nccn3C)CC2)no1 | -4.99 | 8 | -1.66 | 3.21 | -1.77 | 4.16 | 11.1 | 5.79 | 15.4 | -11.3
Cc1ncsc1-c1nnc(C2CCN(CC3CCCCC3)CC2)o1 | 1.3 | 14.7 | -11.6 | -1.97 | 0.443 | 14.8 | 25.8 | -3.17 | 5 | -21.3
CCC1=N[C@@]2(CC[C@@H]3CN(C(=O)NCc4ccccc4)C[C@@H]32)C(=O)N1C | -5.59 | -6.49 | -0.715 | -3.02 | -2.02 | 5.21 | 6.81 | 1.58 | -10.3 | 0.585
O=C(CN1CCCC(c2ccc(C(=O)O)cc2)C1)NC1CC1 (stereo not given) | -9.44 | 5.41 | 8.6 | 7.08 | 8.04 | 1.2 | -14.3 | 6.92 | 12.2 | -1.84
Fc1cccc(CN2CCO[C@H]3[C@@H](OCc4ccccn4)CC[C@@H]32)c1 | -6.18 | 6.49 | -6.92 | 7.3 | -3.24 | 8.91 | 4.17 | 2.63 | 15.4 | -0.559
CCC(=O)N(C)CC(=O)Nc1ccc(Br)cn1 | -6.29 | 2.67 | 0.577 | -4.22 | 1.77 | 6.87 | 8.04 | -0.526 | 2.56 | -5.17
CCc1ccsc1C(=O)N1CCN(CC(O)CC)CC1 (stereo not given) | -2.73 | 7.79 | 4.04 | 4.66 | -3.48 | 0.877 | -8.47 | 2.94 | 21.2 | -7.9
COCCC(=O)N1CCn2c(COCC3CC3)cnc2C1C (stereo not given) | -9.04 | 1.3 | 6.82 | -3.6 | -3.24 | 4.33 | -4.92 | 0.526 | 5.13 | -2.88
COc1ccccc1OCC(=O)NS(=O)(=O)c1ccccc1Br | -3.71 | 13 | 10.4 | 5.78 | 5.12 | 3.51 | 4.3 | 0 | 16.5 | -9.19
O=C1CC(c2ccncc2)C2(CCN(CCO)CC2)N1 (stereo not given) | -2.64 | 3.9 | -0.555 | 5.55 | -3.64 | 8.91 | -9.49 | -0.526 | 2.56 | 17.5
O=C(NCC1CCOC1)c1ccc(OCC(F)(F)F)nc1 (stereo not given) | -1.32 | 12.8 | 9.89 | -4.98 | 2.46 | 6.91 | 25.9 | 3.35 | 10.8 | -2.44
CN1CCCC2(CCN(C(=O)CCn3cncn3)C2)C1=O (stereo not given) | -9.37 | 2.7 | 4.1 | 4.17 | 5.94 | 12 | -0.496 | 4.79 | 19.5 | -0.366
c1cnn(CC2CCCN2Cc2nc(-c3ccoc3)no2)c1 (stereo not given) | -4.7 | 5.33 | 2.88 | 3.41 | -4.88 | 10.3 | -9.56 | 4.74 | 7.69 | -12.5
c1ncn(CC2CN(Cc3noc(C4CC4)n3)CCO2)n1 (stereo not given) | -7.36 | 2.67 | 2.48 | -1 | -3.55 | -1.1 | 15.2 | -1.58 | 0 | -8.55
c1ccc(OCc2nnc3n2CCN(CC2CCOCC2)C3)nc1 | -2.49 | 1.3 | -1.26 | -1.07 | -2.43 | -0.0883 | -3.47 | 0.526 | -89.7 | -2.56

From ChEMBL document CHEMBL3988442, “University of Dundee, Small-Polar-MMV Screening Library” (2021)
